From PubChem BioAssay (EPA / NIEHS) come the findings set out here.

Results filed as inconclusive are left out. Active and inactive are the calls of the source. Rule for the calls, unless noted: active = hit-call score of the fitted dose curve at least 0.9, where 1 is the maximum; inactive = score below 0.9.

Experiment [1] can be described thus: CCTE_Shafer_MEA_dev_firing_rate_mean: CCTE's Neural Network Formation Assay for Mean Firing Rate, Shafer Lab (AID 2284031).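 Note: curve fitted for loss of firing so AC50 reflects decreased mean firing rate.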 A digest of the protocol: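 Spike frequency (spikes/recording length, averaged over active electrodes) was recorded on days 5, 7, 9 and 12 and collapsed to AUC; rat cortical cultures received compound continuously over 12 days of network development.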

The nature of experiment [2]: CCTE_Shafer_MEA_dev_per_burst_spike_percent: CCTE's Neural Network Formation Assay for Percent of Spikes in a Burst, Shafer Lab (AID 2284032).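 Note: fitted as a decrease in burst spike percentage below DMSO baseline.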 A digest of the protocol:
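Value is trapezoidal AUC over recordings on days 5, 7, 9 and 12 of the well-mean fraction of spikes falling in single-electrode bursts; rat cortical cultures exposed continuously from plating, treatment renewed DIV 5 and 9, fitted downward against DMSO.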

Experiment [3] can be described thus: CCTE_Shafer_MEA_dev_active_electrodes_number: CCTE's Neural Network Formation Assay for Number of Active Electrodes, Shafer Lab (AID 2284040; active = hit-call score of the fitted dose curve at least 0.9, where 1 is the maximum;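 note: potency for loss of active electrodes versus DMSO so lower counts are hits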). Put shortly:
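Counts electrodes per well firing at least 5 spikes/min, recorded on days 5, 7, 9 and 12 in rat cortical cultures dosed continuously from plating (treatment refreshed DIV 5, 9). Value is the area under the curve over recordings, fitted downward relative to DMSO.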

The nature of experiment [4]: CCTE_Shafer_MEA_dev_burst_rate: CCTE's Neural Network Formation Assay for Burst Rate, Shafer Lab (AID 2284042).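 Note: potency for loss of burst rate below DMSO control.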 A digest of the protocol: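 Cells plated, treated day 0; recorded DIV 5, 7, 9, 12; fed and re-treated DIV 5, 9. Endpoint: bursts per recording time, active-electrode well mean, trapezoidal AUC, fitted in decreasing direction against DMSO baseline.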
Experiment [5] is described as follows: CCTE_Shafer_MEA_dev_bursting_electrodes_number: CCTE's Neural Network Formation Assay for Number of Bursting Electrodes, Shafer Lab (AID 2284043; active = hit-call score of the fitted dose curve at least 0.9, where 1 is the maximum;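 note: potency is for loss of bursting electrodes relative to DMSO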). Put shortly:
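Number of electrodes reaching ≥1 burst every 2 min was recorded at DIV 5, 7, 9 and 12 and collapsed as trapezoidal area under the curve. Cultures were rat cortical neurons on MEA plates, dosed continuously from plating with medium and treatment refreshed on DIV 5 and 9.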

Experiment [6] is described as follows: CCTE_Shafer_MEA_dev_burst_duration_mean: CCTE's Neural Network Formation Assay for Mean Burst Duration, Shafer Lab (AID 2284045).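 Note: curve fitted for loss meaning shorter burst duration than DMSO.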 Put shortly:
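Mean single-electrode burst duration (first to last spike), averaged over bursting electrodes per well, then integrated as area-under-curve across recordings at days 5, 7, 9 and 12. Rat cortical cultures on MEAs, compound present from plating, refreshed at feeds.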

A short description of experiment [7]: CCTE_Shafer_MEA_dev_interburst_interval_mean: CCTE's Neural Network Formation Assay for Mean Interburst Interval, Shafer Lab (AID 2284046).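 Note: curve fitted for decrease in interburst interval relative to DMSO.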 Put shortly: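 Developing rat cortical networks on 48-well MEAs receive compound from the day of plating. Burst intervals from each active electrode are averaged per well, and AUC over the recording days is fitted in the negative direction against DMSO.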

Experiment [8] in a line: CCTE_Shafer_MEA_dev_inter_network_spike_interval_mean: CCTE's Neural Network Formation Assay for Mean Inter-network Spike Interval, Shafer Lab (AID 2284047).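 Note: potency for a decrease in mean inter-network spike interval below DMSO.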 Put shortly:
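Rat cortical cultures, 1.5 x 10^5 cells/well on 48-well MEA plates; continuous exposure days 0–12, medium and compound refreshed DIV 5, 9. Mean time between consecutive network-spike peaks; AUC across DIV 5/7/9/12; DMSO baseline, negative fitting direction.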

Experiment [9] is described as follows: CCTE_Shafer_MEA_dev_network_spike_number: CCTE's Neural Network Formation Assay for Number of Network Spikes, Shafer Lab (AID 2284048).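 Note: synchronized bursts across electrodes counted on days 5 7 9 12 and integrated as AUC; fit as a loss of signal meaning fewer network spikes than DMSO.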 A digest of the protocol: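 Number of network spikes (coordinated firing across electrodes) recorded on days 5, 7, 9 and 12 and summarised as area under the curve. Rat cortical cultures on MEA, continuous compound exposure with full medium/treatment exchange at DIV 5 and 9.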

Experiment [10] is described as follows: CCTE_Shafer_MEA_dev_network_spike_peak: CCTE's Neural Network Formation Assay for Mean Number of Electrodes in Network Spike, Shafer Lab (AID 2284049).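 Note: fitted for loss of signal meaning fewer electrodes in network spikes than DMSO.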 Put shortly:
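Rat cortical primary culture, 1.5 x 10^5 cells/well, 48-well MEA (16 electrodes/well). Dosing day 0 through DIV 12, full media/compound exchange DIV 5, 9. AxIS adaptive spike detection; AUC over days 5/7/9/12; loss-of-signal vs DMSO.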

Experiment [11] in a line: CCTE_Shafer_MEA_dev_spike_duration_mean: CCTE's Neural Network Formation Assay for Mean Spike Duration, Shafer Lab (AID 2284051).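 Note: mean network spike duration pooled as area under curve over DIV 5 to 12 recordings; potency for a decrease in mean network spike duration versus DMSO.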 Put shortly:
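Readout is the average length of network spikes, clustered firing across electrodes, summed over DIV 5, 7, 9 and 12 as area under the curve. Neurons from rat cortex developed networks on MEA plates under continuous 12-day exposure.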

Experiment [12] in a line: CCTE_Shafer_MEA_dev_network_spike_duration_std: CCTE's Neural Network Formation Assay for Standard Deviation of Network Spike Duration, Shafer Lab (AID 2284052).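 Note: hits are decreases in network spike duration SD versus DMSO vehicle.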 Put shortly: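 Read-out is the trapezoidal area-under-the-curve across recordings made on days 5, 7, 9 and 12, fitted in the negative direction against DMSO baseline. Neurons were primary rat cortical cells treated from day 0, with treatment renewed at each feed.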

Experiment [13] in a line: CCTE_Shafer_MEA_dev_per_network_spike_spike_number_mean: CCTE's Neural Network Formation Assay for Mean Number of Spikes in a Network Spike, Shafer Lab (AID 2284053).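 Note: fitted as decrease in spikes per network spike relative to DMSO.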 A digest of the protocol: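 Continuous twelve-day exposure of developing rat cortical networks grown over 16 microelectrodes per well; spontaneous firing is captured at four time points, and the per-network-spike spike number is integrated over development by trapezoidal AUC.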

The nature of experiment [14]: CCTE_Shafer_MEA_dev_per_network_spike_spike_percent: CCTE's Neural Network Formation Assay for Percent of Spikes in a Network Spike, Shafer Lab (AID 2284054). A digest of the protocol:
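Metric: fraction of spikes falling in a 0.05 s window at network-spike peaks. Recordings were made on days 5, 7, 9 and 12 and collapsed by trapezoidal AUC. Cultures were rat cortical neurons on MEA plates, dosed continuously from plating, re-dosed at media changes.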

A short description of experiment [15]: CCTE_Shafer_MEA_dev_LDH: CCTE's Lactate Dehydrogenase Assay for Cytotoxicity in the Neural Network Formation Assay, Shafer Lab (AID 2284068; active = hit-call score of the fitted dose curve at least 0.9, where 1 is the maximum;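 note: exposure for twelve days from plating with re-dosing on DIV 5 and 9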). A digest of the protocol:
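Cytotoxicity companion to network-formation recordings: rat cortical neurons received compound over 12 days of development, re-dosed at DIV 5 and 9 feeds. Viability was inferred from LDH enzyme activity relative to DMSO.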

Experiment [16] can be described thus: CCTE_Shafer_MEA_dev_AB: CCTE's Alamar Blue Assay for Cytotoxicity in the Neural Network Formation Assay, Shafer Lab (AID 2284083; active = hit-call score of the fitted dose curve at least 0.9, where 1 is the maximum;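 note: resazurin reduction fluorescence as viability of cultured neurons; twelve days of exposure from plating with re-dosing on DIV 5 and 9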). A digest of the protocol: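 Fluorescent resazurin reduction serves as the viability read-out, with DMSO as negative control and baseline. Cells were primary rat cortical neurons grown on MEA plates and dosed from day 0 to day 12, treatment renewed on DIV 5 and 9.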
(In general: The colour change of resazurin is a common sign of viable cells or microbes.)

A short description of experiment [17]: CCTE_Shafer_MEA_dev_mutual_information_norm: CCTE's Neural Network Formation Assay for Mutual Information Normalization, Shafer Lab (AID 2284091).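 Note: mutual information between electrodes summarised as area under curve across four recording days; potency is for a decrease in mutual information relative to DMSO.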 Put shortly:
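Shared information across electrodes, tracked on days 5, 7, 9 and 12 of network development and collapsed as trapezoidal area under the curve. Rat cortical cultures were treated continuously from plating, with treatment renewed at feeds on DIV 5 and 9; DMSO baseline, negative-direction fit.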

Experiment [18] can be described thus: IUF_NPC1a_proliferation_area_72hr: Leibniz Research Institute for Environmental Medicine (IUF) 72-hour Neural Progenitor Cell Proliferation Area Assay (NPC1a) (AID 2284208). A digest of the protocol: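 Read-out: increase in sphere area over 72 h by automated phase-contrast imaging, fitted in positive direction versus DMSO baseline. One hNPC sphere (0.25-0.35 mm) per well in EGF/FGF medium; growth-factor withdrawal served as positive control.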

A short description of experiment [19]: IUF_NPC1_viability_72hr: Viability Assessment at 72 hours in the Leibniz Research Institute for Environmental Medicine (IUF) Neural Progenitor Cell Proliferation Assay (NPC1) (AID 2284209). A digest of the protocol: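 Viability was measured by resazurin-to-resorufin fluorescence (alamar blue) after 72 h of continuous exposure without compound renewal. Each well held one hNPC sphere (gestational week 16-19 fetal cortex, 0.25-0.35 mm) cultured in EGF/FGF proliferation medium at 37C and pH 7.2-7.6.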

Experiment [20] can be described thus: CCTE_Mundy_HCI_Cortical_Synap_Neur_Matur_NeuriteSpotCountPerNeuriteLength: CCTE's Synaptogenesis and Neurite Maturation Assay in rat cortical cells for Neurite Spot Count per Neurite Length, Mundy Lab (AID 2284210). A digest of the protocol: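 Synaptophysin spots per unit neurite length, measured by automated imaging of MAP2/synaptophysin/Hoechst-stained neurons. Cultures from rat cortex received chemical at DIV 7 with media change through DIV 12; glial growth arrested by AraC at DIV 5; DMSO baseline.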

Experiment [21] is described as follows: CCTE_Mundy_HCI_Cortical_Synap_Neur_Matur_BPCount: CCTE's Synaptogenesis and Neurite Maturation Assay in rat cortical cells for Branch Point Count, Mundy Lab (AID 2284211). Put shortly: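 HCI read-out of branch points from MAP2/synaptophysin/Hoechst immunofluorescence; rat cortical cultures, AraC DIV 5, dosing DIV 7, fixed DIV 12; fit in positive direction vs DMSO baseline.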

A short description of experiment [22]: CCTE_Mundy_HCI_Cortical_NOG_NeuriteCount: CCTE's Neurite Outgrowth Assay in rat cortical cells for Neurite Count, Mundy Lab (AID 2284212).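 Note: cells fixed about two days after chemical exposure began.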 Put shortly: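 Rat cortical primary cells; compound added 2 h post-plating, 1/10 dilution of working solution. Anti-betaIII-tubulin/AF488 ICC; ArrayScan neurite count vs DMSO.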
Experiment [23] can be described thus: CCTE_Mundy_HCI_Cortical_NOG_NeuriteLength: CCTE's Neurite Outgrowth Assay in rat cortical cells for Neurite Length, Mundy Lab (AID 2284213).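 Note: neurites imaged about 48 to 50 h after chemical exposure began.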 A digest of the protocol: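 First, rat primary cortical cells were plated and, 2 h later, given test chemical as a 1/10 dilution. Finally, βIII-tubulin immunostaining enabled automated imaging of neurite length.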
A short description of experiment [24]: CCTE_Mundy_HCI_Cortical_Synap_Neur_Matur_NeuriteLength: CCTE's Synaptogenesis and Neurite Maturation Assay in rat cortical cells for Neurite Length, Mundy Lab (AID 2284214). A digest of the protocol: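 Neurite length quantified by automated high-content imaging of MAP2, synaptophysin and Hoechst staining. Rat cortical cells received chemical from DIV 7 to DIV 12 […], glial growth arrested by AraC at DIV 5; DMSO baseline.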

Take `CC1(C)C(C=C(Cl)Cl)C1C(=O)O[C@H](C#N)c1cccc(Oc2ccccc2)c1` (some centres undefined): the concentration at half-maximal activity (AC50) – broadly, the midpoint of the concentration-response curve, whichever way the signal moves – in experiment [1] was 0.711 µM (active); in experiment [2], 4.59 µM (active); in experiment [3] it was 4.44 µM (active); in experiment [4] it was 1.95 µM (active); in [5] it was 3.6 µM (active); in experiment [6], 0.65 µM (active). Moreover, the half-maximal activity concentration (AC50) in [7] was 8.7 µM (active); in experiment [8], 1.03 µM (active); in experiment [9], 7.66 µM (active); in experiment [10], 2.75 µM (active); in [11], 2.95 µM (active); in experiment [12], 3.1 µM (active). For the same compound, the AC50 in experiment [13] is 2.74 µM (active); in experiment [14] it was 7.68 µM (active); in [15] it was 5.77 µM (active); in experiment [16], 5.41 µM (active); in experiment [17], 2.9 µM (active); in experiment [20], 15.6 µM (active). Also, the AC50 was 12.8 µM (active) in experiment [21], 80 µM (active) in [22], 82 µM (active) in experiment [23] and 11 µM (active) in experiment [24]. The compound was classed as inactive in [18] and in [19].
